Measured values: PubChem BioAssay (NCATS)
Inconclusive results are not listed. The source made the active and inactive calls. Unless noted, calls follow the shape of the dose curve; as a rule, active = well fitted curve in the direction sought with a large enough effect; inconclusive = small, poorly fitted or top-dose-only effect, or another doubt; inactive = no such curve, though single readings can be large; an effect the other way counts as inactive or inconclusive.

Tests used:
[1] = biological target: Ferritin light chain (Equus caballus) (UniProt P02791); experiment: qHTS Validation Assay for Identification of Novel General Anesthetics (AID 2323); also: series mostly up to about 77 µM
Ferritin light chain (Equus caballus), sequence (P02791 2-175 limits assumed): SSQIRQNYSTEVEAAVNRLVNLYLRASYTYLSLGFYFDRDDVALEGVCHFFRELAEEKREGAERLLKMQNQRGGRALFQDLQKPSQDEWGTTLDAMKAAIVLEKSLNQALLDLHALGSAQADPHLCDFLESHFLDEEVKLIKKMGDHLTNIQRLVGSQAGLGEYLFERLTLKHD
How it was run: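 10 uM horse-spleen apoferritin + 1-AMA (50% saturated, PBS); cpd pin-transferred, 10 min RT. Ex 380/Em 535 nm endpoint. Activity normalized between free 1-AMA and 1-AMA/apoferritin; 4-parameter Hill fit of concentration-response.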

[2] = Cytometric Cell-Based qHTS for Inhibitors of the mTORC1 Signaling Pathway in MEF (Tsc2-/-, p53-/-) Cells (AID 2660);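 also: Tsc2 and p53 null MEFs carrying empty vector with compound for 24 h; percent of cells above a phospho-rpS6 to PI ratio cutoff in each well; series mostly up to about 38 µM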
How it was run: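 Immunofluorescence qHTS of rpS6 Ser235/236 phosphorylation: MEFs (Tsc2-/-, p53-/-) treated 24 h, 37 C, in DMEM + 10% FBS. Alexa-488 signal normalized to PI count, referenced to rapamycin (7.5 nM) and DMSO; PI cell number recorded for viability.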

[3] = High Content Imaging Cell-Based qHTS for Inhibitors of the mTORC1 Signaling Pathway in MEF (Tsc2-/-, p53-/-) Cells (AID 2666);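 also: percent of cells scored positive for phospho-rpS6 Ser235/236 immunostaining by imaging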
How it was run: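 MEF Tsc2-/- p53-/- (empty vector), DMEM/10% FBS; cpd 24 h 37 °C; PFA fix, Alexa-488 p-rpS6 S235/236 Ab, Hoechst; imaged; rapamycin-defined inhibition; % positive cells/well.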

[4] = High Content Imaging Cell-Based qHTS for Inhibitors of the mTORC1 Signaling Pathway in MEF Cells (AID 2667);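 also: Tsc2-/- p53-/- MEFs stably re-expressing wild-type Tsc2 exposed 24 h; series mostly up to about 38 µM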
How it was run: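 Read-out is the share of phospho-rpS6-positive cells per well, from Hoechst-normalized Alexa-488 Ser235/236 staining imaged on IN Cell. Cells: WT Tsc2-expressing Tsc2-/-, p53-/- MEFs exposed to compound for 24 hrs.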

[5] = Cytometry Cell-Based qHTS for Inhibitors of the mTORC1 Signaling Pathway in MEF cells (AID 2668);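 also: Tsc2-/- p53-/- mouse embryonic fibroblasts stably re-expressing wild-type Tsc2; percent cells positive for phospho-rpS6 Ser235/236 relative to propidium iodide stain; series mostly up to about 38 µM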
How it was run: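 Read-out: phospho-rpS6 Ser235/236 immunofluorescence normalized to propidium iodide intensity, scored as % active cells against a rapamycin (7.5 nM) threshold. Cells: Tsc2-/-, p53-/- MEFs stably expressing WT Tsc2, compound-treated 24 hrs at 37 degree Celsius.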

[6] = Validation screen for small molecules that induce DNA re-replication in MCF 10A normal breast cells (AID 463097); also: nearly all actives have a fitted effect of over 60% in size
How it was run: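 250 MCF 10A cells/well; compound pin-transferred; 48 hr, 37 C, 5% CO2; Hoechst 40 min; imaged 405/500-530 nm. Hits = more high-intensity nuclei.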

[7] = biological target: Ubiquitin carboxyl-terminal hydrolase 2 (Homo sapiens) (UniProt O75604); experiment: qHTS Validation Assay for Inhibitors of Ubiquitin-specific Protease USP2a Using CHOP2 as the Reporter (AID 463106)
Ubiquitin carboxyl-terminal hydrolase 2 (Homo sapiens), sequence (O75604 whole entry, looked up): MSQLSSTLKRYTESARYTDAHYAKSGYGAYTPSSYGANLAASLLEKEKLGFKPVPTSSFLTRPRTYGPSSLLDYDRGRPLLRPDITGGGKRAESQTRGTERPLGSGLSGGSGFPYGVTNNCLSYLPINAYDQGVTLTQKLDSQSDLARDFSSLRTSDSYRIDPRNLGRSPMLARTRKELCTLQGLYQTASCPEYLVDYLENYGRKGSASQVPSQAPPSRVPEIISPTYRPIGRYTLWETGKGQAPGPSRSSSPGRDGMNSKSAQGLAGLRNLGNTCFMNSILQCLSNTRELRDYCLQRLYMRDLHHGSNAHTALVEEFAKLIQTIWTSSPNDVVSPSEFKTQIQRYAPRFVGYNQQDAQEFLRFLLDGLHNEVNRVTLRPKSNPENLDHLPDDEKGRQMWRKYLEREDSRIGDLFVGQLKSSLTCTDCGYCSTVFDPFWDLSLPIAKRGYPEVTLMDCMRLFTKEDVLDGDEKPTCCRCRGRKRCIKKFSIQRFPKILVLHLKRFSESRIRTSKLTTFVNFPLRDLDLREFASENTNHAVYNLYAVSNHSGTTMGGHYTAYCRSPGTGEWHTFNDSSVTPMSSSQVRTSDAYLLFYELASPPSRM
How it was run: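 Fluorescence read-out at Ex 485nm/Em 531nm after 60min RT, following addition of 25nM Ub-CHOP2 plus 25nM reporter substrate to USP2 core (10nM) pretreated 30min with compound. Data normalized to NEM full inhibition; concentration-response curves fitted.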

[8] = biological target: Tumor susceptibility gene 101 protein (Homo sapiens) (UniProt Q99816); experiment: qHTS Validation Assay for Iinhibitors of HIV-1 Budding by Blocking the Interaction of PTAP/TSG101 (AID 485342; calls by dose curve)
Tumor susceptibility gene 101 protein (Homo sapiens), sequence (Q99816 whole entry, looked up, the tested form may be a part): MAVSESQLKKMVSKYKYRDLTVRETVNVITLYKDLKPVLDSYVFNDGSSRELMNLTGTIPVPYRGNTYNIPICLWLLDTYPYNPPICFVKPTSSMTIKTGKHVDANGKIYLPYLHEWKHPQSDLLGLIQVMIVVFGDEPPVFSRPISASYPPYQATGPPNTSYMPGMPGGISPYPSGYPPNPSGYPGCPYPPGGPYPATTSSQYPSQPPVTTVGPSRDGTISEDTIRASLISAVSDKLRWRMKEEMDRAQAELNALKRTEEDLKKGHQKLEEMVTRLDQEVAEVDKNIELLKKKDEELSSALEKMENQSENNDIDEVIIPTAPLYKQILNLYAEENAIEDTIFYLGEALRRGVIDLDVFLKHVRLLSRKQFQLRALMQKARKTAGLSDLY
How it was run: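 FP read-out: FITC-PTAP peptide, 50 nM final, binding Tsg101 binding domain, 10 uM final; 20 min r.t.; 10 mM HEPES pH 7.5, 0.15 M NaCl, 0.01% Tween 20, 3 mM EDTA, 0.1 mM TCEP.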

[9] = qHTS Validation Assay to Find Inhibitors of Chronic Active B-Cell Receptor Signaling (AID 485345; active = well fitted curve in the direction sought with a large enough effect in the main read-out, with a control signal flat, not every such curve was filed as active)
How it was run: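 TMD8 ABC-DLBCL cells stably carrying doxycycline-inducible IkappaBalpha–green luciferase fusion plus unfused red luciferase; compounds 46 uM to 3 nM, 4 h at 37C with doxycycline. Corrected green/red luminescence ratio normalized to 10 uM MG-132 and basal cell wells; curves fitted.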

[10] = Quantitative high throughput screen for delayed death inhibitors of the malarial parasite plastid, 96 hour incubation (AID 488745); also: series mostly up to about 29 µM; nearly all actives have a fitted effect of over 70% in size
How it was run: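 Decreased firefly luciferase luminescence indicates inhibited growth of reporter-integrated P. falciparum after two generations (96 h, 37 C, 5% CO2). Infected erythrocytes at 0.1% parasitemia, 2% hematocrit, in Albumax-supplemented RPMI 1640.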

[11] = biological target: Thioredoxin reductase 1, cytoplasmic (Rattus norvegicus) (UniProt O89049); experiment: qHTS Assay for Substrates of Mammalian Selenoprotein Thioredoxin Reductase 1 (TrxR1) (AID 488772);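 also: series mostly up to about 57 µM; a drop in NADPH fluorescence below the no-compound background marks a TrxR1 substrate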
Thioredoxin reductase 1, cytoplasmic (Rattus norvegicus), sequence (O89049 whole entry, looked up): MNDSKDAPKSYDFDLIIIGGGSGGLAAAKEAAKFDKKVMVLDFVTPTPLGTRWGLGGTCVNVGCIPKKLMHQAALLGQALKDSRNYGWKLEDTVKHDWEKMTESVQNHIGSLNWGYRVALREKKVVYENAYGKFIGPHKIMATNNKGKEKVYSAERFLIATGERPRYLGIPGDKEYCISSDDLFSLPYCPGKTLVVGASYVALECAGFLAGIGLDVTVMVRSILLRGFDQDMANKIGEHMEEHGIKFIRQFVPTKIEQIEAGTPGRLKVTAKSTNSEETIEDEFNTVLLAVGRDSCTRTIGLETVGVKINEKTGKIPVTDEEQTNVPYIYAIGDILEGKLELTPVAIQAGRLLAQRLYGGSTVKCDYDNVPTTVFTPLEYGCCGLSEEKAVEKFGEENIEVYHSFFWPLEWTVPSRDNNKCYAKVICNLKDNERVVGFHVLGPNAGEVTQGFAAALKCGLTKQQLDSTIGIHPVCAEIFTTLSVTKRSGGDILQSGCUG
How it was run: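 In this dual-purpose format, potential substrates are identified from the first fluorescence read after selenite addition, not from the 8-minute delta. Rat enzyme is preincubated with NADPH and then with compound at ~22 deg C.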

[12] = biological target: Thioredoxin reductase 1, cytoplasmic (Rattus norvegicus) (UniProt O89049); experiment: qHTS Assay for Inhibitors of Mammalian Selenoprotein Thioredoxin Reductase 1 (TrxR1) (AID 488773); conditions: Potency: inhibition;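 also: drop in NADPH fluorescence over an 8 min run after selenite addition; series mostly up to about 57 µM; nearly all actives have a fitted effect of over 40% in size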
How it was run: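 Inhibition is scored from the loss of NADPH fluorescence between first and last reads of an 8-min kinetic run. Selenite (400 uM) was the substrate, added after 15 min compound preincubation at room temperature.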

[13] = biological target: Flap endonuclease 1 (Homo sapiens) (UniProt P39748); experiment: qHTS Validation Assay for the Inhibitors of Human Flap endonuclease 1 (FEN1) (AID 488816)
Flap endonuclease 1 (Homo sapiens), sequence (P39748 whole entry, looked up): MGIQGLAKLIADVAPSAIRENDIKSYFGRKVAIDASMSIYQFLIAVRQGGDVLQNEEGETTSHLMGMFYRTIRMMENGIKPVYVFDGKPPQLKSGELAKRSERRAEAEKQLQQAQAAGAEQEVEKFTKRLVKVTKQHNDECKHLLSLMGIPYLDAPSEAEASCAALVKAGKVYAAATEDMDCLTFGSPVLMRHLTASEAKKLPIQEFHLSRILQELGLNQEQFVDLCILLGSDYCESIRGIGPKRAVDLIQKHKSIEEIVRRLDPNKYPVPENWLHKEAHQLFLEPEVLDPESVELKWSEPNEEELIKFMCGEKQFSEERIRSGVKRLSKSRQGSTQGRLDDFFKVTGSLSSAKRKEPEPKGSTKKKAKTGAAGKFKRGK
How it was run: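 Enzyme reagent 10 nM; cpds pinned; 15 min RT preinc.; substrate 50 nM final; reads t=0 and 15 min; no-enzyme buffer wells as neg. control; normalized data, 4-parameter Hill fit.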

[14] = biological target: M-phase phosphoprotein 8 (Homo sapiens) (UniProt Q99549); experiment: qHTS Validation Assay for Inhibitors for MPP8 Chromodomain Interactions with Methylated Histone Tails (AID 488949);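 also: AlphaScreen signal from MPP8 chromodomain bound to biotinylated H3K9me3 peptide; top concentration of the series differs between compounds; nearly all actives have a fitted effect of over 55% in size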
M-phase phosphoprotein 8 (Homo sapiens), sequence (Q99549 whole entry, looked up): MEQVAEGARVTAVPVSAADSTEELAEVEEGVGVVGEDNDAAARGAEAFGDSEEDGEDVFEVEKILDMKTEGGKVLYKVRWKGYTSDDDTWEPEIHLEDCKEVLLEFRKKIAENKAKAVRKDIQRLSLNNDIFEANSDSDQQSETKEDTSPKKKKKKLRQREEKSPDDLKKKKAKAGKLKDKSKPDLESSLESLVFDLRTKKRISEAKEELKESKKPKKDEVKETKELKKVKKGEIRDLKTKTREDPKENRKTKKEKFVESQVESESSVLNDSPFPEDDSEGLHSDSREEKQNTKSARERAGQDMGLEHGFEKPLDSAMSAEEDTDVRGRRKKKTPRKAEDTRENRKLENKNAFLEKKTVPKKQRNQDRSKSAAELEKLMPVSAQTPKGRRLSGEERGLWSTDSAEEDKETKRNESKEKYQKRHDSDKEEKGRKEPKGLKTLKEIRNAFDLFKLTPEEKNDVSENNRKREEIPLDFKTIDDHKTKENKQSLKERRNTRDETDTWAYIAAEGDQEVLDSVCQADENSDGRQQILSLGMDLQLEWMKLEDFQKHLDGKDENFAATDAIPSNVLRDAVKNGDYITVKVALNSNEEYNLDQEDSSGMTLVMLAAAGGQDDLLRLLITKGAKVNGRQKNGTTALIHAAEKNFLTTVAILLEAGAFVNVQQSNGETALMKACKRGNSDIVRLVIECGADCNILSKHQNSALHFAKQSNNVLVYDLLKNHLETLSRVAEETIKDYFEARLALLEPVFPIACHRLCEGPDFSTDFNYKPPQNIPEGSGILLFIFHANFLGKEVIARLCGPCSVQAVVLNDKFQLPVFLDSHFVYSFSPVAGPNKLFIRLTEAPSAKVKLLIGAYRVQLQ
How it was run: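 AlphaScreen read-out: streptavidin donor and nickel chelate acceptor beads (final 10 ug/mL), 30 min in the dark at RT. Complex of 50 nM MPP8 and 50 nM b-H3(1-18)K9me3 peptide had been exposed to compounds for 30 min beforehand.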

[15] = biological target: RecQ-like DNA helicase BLM (Homo sapiens) (UniProt P54132); experiment: qHTS Validation Assay for Inhibitors of Bloom's syndrome helicase (BLM) (AID 2364)
RecQ-like DNA helicase BLM (Homo sapiens), sequence (P54132 whole entry, looked up): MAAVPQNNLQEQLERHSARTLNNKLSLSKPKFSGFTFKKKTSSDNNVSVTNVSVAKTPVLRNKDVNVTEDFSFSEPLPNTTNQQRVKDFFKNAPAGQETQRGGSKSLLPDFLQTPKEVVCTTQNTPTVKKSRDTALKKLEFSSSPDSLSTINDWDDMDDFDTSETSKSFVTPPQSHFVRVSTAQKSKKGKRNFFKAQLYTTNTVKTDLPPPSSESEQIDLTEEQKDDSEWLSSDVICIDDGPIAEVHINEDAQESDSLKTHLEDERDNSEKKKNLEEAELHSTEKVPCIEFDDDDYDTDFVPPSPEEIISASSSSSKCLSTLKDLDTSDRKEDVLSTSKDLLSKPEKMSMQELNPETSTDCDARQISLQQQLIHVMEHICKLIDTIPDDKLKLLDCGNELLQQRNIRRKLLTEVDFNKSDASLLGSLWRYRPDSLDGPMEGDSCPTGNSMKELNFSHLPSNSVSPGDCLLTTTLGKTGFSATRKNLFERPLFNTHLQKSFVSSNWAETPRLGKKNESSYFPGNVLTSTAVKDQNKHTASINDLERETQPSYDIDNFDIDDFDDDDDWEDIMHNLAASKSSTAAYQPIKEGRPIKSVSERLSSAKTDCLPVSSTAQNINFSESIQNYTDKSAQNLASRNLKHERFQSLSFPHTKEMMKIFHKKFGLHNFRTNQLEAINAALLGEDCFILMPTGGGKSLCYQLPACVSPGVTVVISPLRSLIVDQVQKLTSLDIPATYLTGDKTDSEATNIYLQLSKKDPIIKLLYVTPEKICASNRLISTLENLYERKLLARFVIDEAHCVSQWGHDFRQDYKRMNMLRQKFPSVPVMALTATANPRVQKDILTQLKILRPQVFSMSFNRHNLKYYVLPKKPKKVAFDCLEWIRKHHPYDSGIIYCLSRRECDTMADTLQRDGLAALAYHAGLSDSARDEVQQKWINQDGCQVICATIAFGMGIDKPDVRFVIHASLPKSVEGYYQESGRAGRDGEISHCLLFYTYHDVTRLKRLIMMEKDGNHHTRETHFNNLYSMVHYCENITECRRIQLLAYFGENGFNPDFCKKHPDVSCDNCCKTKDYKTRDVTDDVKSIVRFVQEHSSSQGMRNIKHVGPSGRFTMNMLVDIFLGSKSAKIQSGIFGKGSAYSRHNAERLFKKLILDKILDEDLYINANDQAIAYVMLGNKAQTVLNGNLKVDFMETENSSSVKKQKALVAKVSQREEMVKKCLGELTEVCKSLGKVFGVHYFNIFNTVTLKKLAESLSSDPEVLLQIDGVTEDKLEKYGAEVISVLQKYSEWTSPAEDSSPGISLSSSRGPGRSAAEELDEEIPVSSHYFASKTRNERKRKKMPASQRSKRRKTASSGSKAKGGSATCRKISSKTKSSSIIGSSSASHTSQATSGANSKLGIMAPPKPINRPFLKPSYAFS
How it was run: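 50 nM BLM preincubated 15 min at room temperature with compound in pH 8.0 Tris buffer containing 2.5 ug/ml poly(dI-dC); started with 200 nM TAMRA/BHQ-2 forked duplex and 2 mM ATP (final). Unwinding read as TAMRA fluorescence increase, two reads 2 h apart.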

[16] = biological target: DNA polymerase III PolC-type (Bacillus subtilis (strain 168)) (UniProt P13267); experiment: qHTS Validation Assay for the Inhibitors of DNA Replication in Gram-Positive Bacteria (AID 485295);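 also: reconstituted holoenzyme with PolC plus beta clamp SSB and primase; PicoGreen fluorescence of double-stranded DNA made on primed circular M13 template; series mostly up to about 57 µM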
How it was run: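 PicoGreen fluorescence (ex 480–485/em 535–540 nm) reports dsDNA synthesized on ssM13Gori template with dNTPs/NTPs. Enzyme: holoenzyme rebuilt from purified PolC, beta subunit, SSB and primase. Compound preincubated before substrate addition; RT throughout.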

[17] = biological target: Beta-2 adrenergic receptor (Homo sapiens) (UniProt P07550); experiment: qHTS validation assay of beta-arrestin-biased ligands of beta2-adrenergic receptor (AID 485366)
Beta-2 adrenergic receptor (Homo sapiens), sequence (P07550 whole entry, looked up): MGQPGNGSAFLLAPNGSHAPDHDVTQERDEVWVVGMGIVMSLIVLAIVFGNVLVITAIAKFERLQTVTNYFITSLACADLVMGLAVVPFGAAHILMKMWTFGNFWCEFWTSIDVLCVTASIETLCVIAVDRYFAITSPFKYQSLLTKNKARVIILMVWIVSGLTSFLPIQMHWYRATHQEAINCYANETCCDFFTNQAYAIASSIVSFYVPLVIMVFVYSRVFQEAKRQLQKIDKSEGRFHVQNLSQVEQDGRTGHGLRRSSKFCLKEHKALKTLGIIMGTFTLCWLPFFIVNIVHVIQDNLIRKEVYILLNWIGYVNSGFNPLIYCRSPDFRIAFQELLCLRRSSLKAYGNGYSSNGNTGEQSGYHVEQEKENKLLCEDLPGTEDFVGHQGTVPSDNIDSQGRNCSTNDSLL
How it was run: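 Agonism was measured as beta-arrestin recruitment to recombinant beta2-AR, releasing tTA to drive luciferase. Cells were exposed for 18 hr at 37 degrees C to a series up to 46 microM. %Activity from corrected luminescence gave concentration-response curves.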

[18] = Quantitative high throughput screen for delayed death inhibitors of the malarial parasite plastid, 48 hour incubation (AID 488752); also: nearly all actives have a fitted effect of over 65% in size
How it was run: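 One-generation (48 h) growth assay: a decrease in luciferase signal from an integrated reporter in P. falciparum-infected red cells (0.1% parasitemia, 2% hematocrit) after compound exposure at 37 C indicates parasite inhibition.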

Measured: Potency

c1ccc2c(c1)CCCC2C1=NCCN1 (stereo not drawn)
inactive: [1] | [2] | [3] | [4] | [5] | [6] | [7] | [8] | [9] | [10] | [11] | [12] | [13] | [14]

CN(C)CCCN1c2ccccc2Sc2ccccc21
inactive: [1] | [15] | [2] | [3] | [6] | [7] | [16] | [8] | [17] | [10] | [11] | [12] | [13] | [14]

CSc1ccc(C(=O)c2[nH]c(=O)[nH]c2C)cc1
inactive: [1] | [2] | [3] | [4] | [5] | [6] | [7] | [16] | [8] | [9] | [10] | [18] | [11] | [12] | [13]

CC(C(=O)O)c1ccc(CC2CCCC2=O)cc1 (stereo not drawn)
inactive: [1] | [15] | [2] | [3] | [4] | [5] | [6] | [7] | [16] | [8] | [9] | [17] | [10] | [12] | [13]

CC(C)NCC(O)c1cc(O)cc(O)c1 (stereo not drawn)
inactive: [1] | [2] | [3] | [4] | [5] | [6] | [7] | [8] | [9] | [10] | [18] | [11] | [12] | [14]

CC(C)NNC(=O)c1ccncc1
inactive: [1] | [15] | [2] | [3] | [4] | [5] | [6] | [7] | [16] | [8] | [9] | [17] | [18] | [12] | [13] | [14]
